Compounds with a hit are over-represented: about 3.5% of the library has one in this group of screens.
Rv3671c protease = Rv3671c (M. tuberculosis) protease inhibition; inhibition, % at 5.96 µM; 320,000 tested, 0.048% active; P9WHR9; in the data active means inhibition above about 38%;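 further: extracellular domain of Rv3671c used as enzyme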
GDH-TPI inh = counter-screen for M. tuberculosis FBA inhibitors: GDH-TPI coupled enzymes | GDH-TPI coupled enzyme counterscreen, NADH absorbance | inhibition, % at 4.8 µM | 360,000 tested, 1.2% active; in the data active means inhibition above about 30%
FBA Mtb inh = Mtb fructose-bisphosphate aldolase inhibition; P9WQA3; purified M. tuberculosis FBA, fluorescence read-out; inhibition, % at 1 µM; 360,000 tested, 2.3% active; AID 588726; in the data active means inhibition above about 27%
Target sequence (P9WQA3 whole entry, looked up): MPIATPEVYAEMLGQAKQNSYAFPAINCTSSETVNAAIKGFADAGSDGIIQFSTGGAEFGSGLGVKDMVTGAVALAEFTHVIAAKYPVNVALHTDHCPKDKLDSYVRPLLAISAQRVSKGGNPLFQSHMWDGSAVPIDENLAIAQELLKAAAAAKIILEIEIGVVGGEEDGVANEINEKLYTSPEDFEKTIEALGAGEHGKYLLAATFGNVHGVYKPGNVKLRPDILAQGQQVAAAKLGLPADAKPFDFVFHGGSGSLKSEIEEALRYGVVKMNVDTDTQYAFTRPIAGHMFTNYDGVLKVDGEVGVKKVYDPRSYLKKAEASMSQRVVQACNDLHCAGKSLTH
Mtb UGM inh = blocks M. tuberculosis UGM enzyme; purified UGM, fluorescence polarization probe displacement; inhibition, % at 10 µM; 320,000 tested, 0.06% active; in the data active means inhibition above about 10%, passing the limit was not always enough
Numbers stand for hits; 0 = inactive; - = no result given; + = active, no number.

SMILES	Rv3671c protease	GDH-TPI inh	FBA Mtb inh	Mtb UGM inh
CCOC(=O)c1sc(NC(=O)CSc2ncn[nH]2)c(C#N)c1C	0	31.3	0	0
O=C(N/N=C/c1ccc(N2CCOCC2)cc1)c1cccs1	0	32	0	0
N#C/C(C(=O)N1CCCCC1)=C1\Nc2ccccc2S1	0	54.1	0	0
COc1cc2ccccc2cc1C(=O)N/N=C/c1cccs1	-	35	0	-
Nc1nc(-c2cc(O)ccc2[N+](=O)[O-])cc(-c2ccccc2)c1[N+](=O)[O-]	-	32.9	0	0
COc1cccc2[nH]c3ccccc3c(=O)c12	0	0	135	0
CCCCN1C(=O)C(CC(=O)NCc2ccco2)CC(C(=O)N(CC)CC)=C1C (stereo unspecified)	-	0	0	-
Cc1ccccc1C(=O)Nc1cccc(NC(=O)c2ccc(-c3ccc(Br)cc3)o2)c1	0	33.7	0	0
C=CCOc1ccc(/C(O)=C2\C(=O)C(=O)N(CCOC)C2c2cccnc2)cc1 (stereo unspecified)	0	34.3	0	0
CC(=O)c1ccc(N2CCN(C(=O)c3cc(-c4cccnc4)nc4ccc(Br)cc34)CC2)cc1	0	46.3	0	0
COc1ccc(C(=O)/C(=C\c2ccco2)N2C=CC=CC2=C(C#N)C#N)cc1	0	51	0	0
Cc1ccc(-c2c(CC(=O)O)c(C)nc3sc4c(c23)CCCC4)cc1	0	0	0	0
CCOC(=O)c1[nH]c2ccc(OC)cc2c1NC(=S)N1CCN(C(=O)OCC)CC1	0	0	0	0
CCNc1nnc(-c2ccncc2)s1	0	0	136	0
CCOc1ccc2c(C)c(C(=O)O)oc2c1OCC	0	0	155.9	0
Cc1ccc(NC(=O)/C(C#N)=C/c2ccc(C)s2)c(C)c1	0	0	0	13
N#CCC(=O)Nc1ccc(C(=O)OCC(=O)c2ccc3c(c2)NC(=O)CO3)cc1	0	0	0	0
COc1ccc(N(C)S(=O)(=O)c2cccc(C(=O)OCC(=O)Nc3cc(C)ccc3OC)c2)cc1	-	0	0	-
COc1ccccc1C1CC(c2ccc(NS(C)(=O)=O)cc2)=NN1C(=O)c1ccccc1 (stereo unspecified)	0	0	0	0
COC(=O)C(Cc1ccccc1)NCC(=O)Nc1cccc(Cl)c1C (stereo unspecified)	0	0	0	0
C[N+](C)(C)CCC(=O)N1C/C(=C/c2ccccc2)C(=O)/C(=C\c2ccccc2)C1	-	41	0	-
CC1CCCCN1C(=O)CN1CCN(S(=O)(=O)c2ccc(Br)cc2Cl)CC1 (stereo unspecified)	0	0	0	0
CC1(C(=O)NS(=O)(=O)c2ccccc2Cl)CCN1C(=O)c1cccc2ccccc12 (stereo unspecified)	-	0	0	-
O=C(O)c1nc(Cl)c(Cl)c(N/N=C/c2ccccc2C(F)(F)F)c1Cl	0	31	0	0
COc1cc(/C=C/C(=O)OCC(=O)N2CCC(C)CC2)ccc1O	0	0	0	0
SMILES	Rv3671c protease	GDH-TPI inh	FBA Mtb inh	Mtb UGM inh
COc1ccc(CSc2nc(C)[nH]c2[N+](=O)[O-])cc1[N+](=O)[O-]	0	41.5	0	0
Cc1ccc(C)c2c1c1ccccc1n2C	0	0	0	0
CCN(CC(=O)NCc1cccs1)C(=O)c1cccc(Cl)c1	0	0	0	0
COc1ccc(-c2csc(C)n2)cc1OC	0	0	0	0
Cc1cc(Nc2ccccc2Cl)c2ccccc2n1	0	37	0	0
O=C(N/N=C/c1ccc(O)cc1)c1ccc(NC(=O)c2ccccc2Br)cc1	0	42.5	0	0
COc1ccc(CNC(=O)CCN2C(=O)[C@@H]3Cc4ccccc4CN3C2=O)cc1	0	0	0	0
CN(CCc1ccccc1)C(=O)c1cccc(NC(=O)Cc2cccc([N+](=O)[O-])c2)c1	0	0	0	0
N#Cc1c(-c2ccncc2)cc(-c2ccc(F)cc2)nc1N	0	0	125	0
O=C1CCCC2=C1C(c1cccnc1)Nc1ccccc1N2 (stereo unspecified)	0	31	0	0
COc1ccc(NC(=O)CCc2nnc3ccc(NCc4ccco4)nn23)cc1	0	0	0	0
N#Cc1ccc(S(=O)(=O)N2CCC(C(=O)N3CCN(Cc4ccc5c(c4)OCO5)CC3)CC2)cc1	0	0	0	0
O=C(NN=Cc1ccc2c(c1)OCO2)C1CC1	-	0	0	-
O=C(O)c1ccc(Nc2nc(-c3ccccc3)nc3ccccc23)cc1	0	47	0	0
COC(=O)c1ccc(/C=N/NC(=O)c2ccc3nc[nH]c3c2)cc1	0	0	0	0
COc1ccc2cc(/C=C/C(=O)N3CCN(CC(=O)N4CCCCCC4)CC3)ccc2c1	0	0	30	0
C=CCN(CC=C)c1nc2ccccc2nc1C(C#N)C(=O)OC(C)C (stereo unspecified)	0	0	36.0	0

Screening data deposited in PubChem by several laboratories.
